Of roughly 7,900 targets only a part is listed; those with a hit were picked by preference. About 0.6% of all pairs of compound and target were hits. Values without a mark were called inactive.
What was measured:
Assay in all cases: log2 fold change, soluble protein after heating vs DMSO (PISA); higher = thermal stabilisation; K562 cells, 10 uM, 30 min; active = over 0.2 and 3.5 SD of the protein, either way, in both replicates (recomputed)
saracatinib = compound: CN1CCN(CCOc2cc(OC3CCOCC3)c3c(Nc4c(Cl)ccc5c4OCO5)ncnc3c2)CC1 [saracatinib]
Outline: (§1)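 K562 cells at 2×10^6 cells/mL were exposed to 10 μM compound for 30 min, then aliquots were heated for 3 min across 48°C-58°C, pooled, and extracted in PBS containing 0.5% NP-40 at 4°C. The supernatant after 21,000xg for 90 min was taken as soluble protein and measured by TMTpro 16plex LC-MS/MS with channel sums equalised. Thermal stability is reported relative to control samples, with values from duplicates. Fold changes are given on a log2 scale.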

sotrastaurin = compound: CN1CCN(c2nc(C3=C(c4c[nH]c5ccccc45)C(=O)NC3=O)c3ccccc3n2)CC1 [sotrastaurin]
Outline: as §1

alvocidib = compound: CN1CC[C@H](c2c(O)cc(O)c3c(=O)cc(-c4ccccc4Cl)oc23)[C@H](O)C1 [alvocidib]
Outline: as §1

Tubastatin A = compound: CN1CCc2c(c3ccccc3n2Cc2ccc(C(=O)NO)cc2)C1 [Tubastatin A]
Outline: as §1

[1] = compound: CNc1nc(-c2ccc3c(N)n[nH]c3c2)cc(N2C[C@@H](C(=O)NC3CCCCC3)CC[C@H]2C)n1
Outline: as §1

[2] = compound: COC1=CC=C(C=C1)CN2C=CC3=C2C=C(C=C3)C(=O)NO
Outline: as §1

filanesib = compound: CON(C)C(=O)N1N=C(c2cc(F)ccc2F)S[C@@]1(CCCN)c1ccccc1 [filanesib]
Outline: as §1

zotarolimus = compound: CO[C@H]1C[C@@H]2CC[C@@H](C)[C@@](O)(O2)C(=O)C(=O)N2CCCC[C@H]2C(=O)O[C@H]([C@H](C)C[C@@H]2CC[C@H](n3cnnn3)[C@H](OC)C2)CC(=O)[C@H](C)/C=C(\C)[C@@H](O)[C@@H](OC)C(=O)[C@H](C)C[C@H](C)/C=C/C=C/C=C/1C [zotarolimus]
Outline: as §1

idasanutlin = compound: COc1cc(C(=O)O)ccc1NC(=O)[C@@H]1N[C@@H](CC(C)(C)C)[C@](C#N)(c2ccc(Cl)cc2F)[C@H]1c1cccc(Cl)c1F [idasanutlin]
Outline: as §1

[3] = compound: COc1cc2nc(-c3cc(F)ccc3O)nc(N[C@@H]3CNC[C@H]3C(C)(C)O)c2cc1OC
Outline: as §1

gefitinib = compound: COc1cc2ncnc(Nc3ccc(F)c(Cl)c3)c2cc1OCCCN1CCOCC1 [gefitinib]
Outline: as §1

lapatinib = compound: CS(=O)(=O)CCNCc1ccc(-c2ccc3ncnc(Nc4ccc(OCc5cccc(F)c5)c(Cl)c4)c3c2)o1 [lapatinib]
Outline: as §1

[4] = compound: CNC(=O)C1=CC=CC=C1NC2=NC(=NC=C2Cl)NC3=C(C=C(C=C3)N4CCOCC4)OC
Outline: as §1

rucaparib = compound: CNCc1ccc(-c2[nH]c3cc(F)cc4c3c2CCNC4=O)cc1 [rucaparib]
Outline: as §1

encorafenib = compound: COC(=O)N[C@@H](C)CNc1nccc(-c2cn(C(C)C)nc2-c2cc(Cl)cc(NS(C)(=O)=O)c2F)n1 [encorafenib]
Outline: as §1

alisertib = compound: COc1cc(Nc2ncc3c(n2)-c2ccc(Cl)cc2C(c2c(F)cccc2OC)=NC3)ccc1C(=O)O [alisertib]
Outline: as §1

[5] = compound: COc1cccc2cc(-c3nc([C@H]4CC[C@H](C(=O)O)CC4)n4ncnc(N)c34)[nH]c12
Outline: as §1

pictilisib = compound: CS(=O)(=O)N1CCN(Cc2cc3nc(-c4cccc5[nH]ncc45)nc(N4CCOCC4)c3s2)CC1 [pictilisib]
Outline: as §1

defactinib = compound: CNC(=O)c1ccc(Nc2ncc(C(F)(F)F)c(NCc3nccnc3N(C)S(C)(=O)=O)n2)cc1 [defactinib]
Outline: as §1

[6] = compound: COC(=O)[C@H](CCSC)NC(=O)C1=C(C=C(C=C1)NC[C@H](CS)N)C2=CC=CC=C2
Outline: as §1

Sequence of UniProt Q7Z3V4 (Q7Z3V4 whole entry, looked up): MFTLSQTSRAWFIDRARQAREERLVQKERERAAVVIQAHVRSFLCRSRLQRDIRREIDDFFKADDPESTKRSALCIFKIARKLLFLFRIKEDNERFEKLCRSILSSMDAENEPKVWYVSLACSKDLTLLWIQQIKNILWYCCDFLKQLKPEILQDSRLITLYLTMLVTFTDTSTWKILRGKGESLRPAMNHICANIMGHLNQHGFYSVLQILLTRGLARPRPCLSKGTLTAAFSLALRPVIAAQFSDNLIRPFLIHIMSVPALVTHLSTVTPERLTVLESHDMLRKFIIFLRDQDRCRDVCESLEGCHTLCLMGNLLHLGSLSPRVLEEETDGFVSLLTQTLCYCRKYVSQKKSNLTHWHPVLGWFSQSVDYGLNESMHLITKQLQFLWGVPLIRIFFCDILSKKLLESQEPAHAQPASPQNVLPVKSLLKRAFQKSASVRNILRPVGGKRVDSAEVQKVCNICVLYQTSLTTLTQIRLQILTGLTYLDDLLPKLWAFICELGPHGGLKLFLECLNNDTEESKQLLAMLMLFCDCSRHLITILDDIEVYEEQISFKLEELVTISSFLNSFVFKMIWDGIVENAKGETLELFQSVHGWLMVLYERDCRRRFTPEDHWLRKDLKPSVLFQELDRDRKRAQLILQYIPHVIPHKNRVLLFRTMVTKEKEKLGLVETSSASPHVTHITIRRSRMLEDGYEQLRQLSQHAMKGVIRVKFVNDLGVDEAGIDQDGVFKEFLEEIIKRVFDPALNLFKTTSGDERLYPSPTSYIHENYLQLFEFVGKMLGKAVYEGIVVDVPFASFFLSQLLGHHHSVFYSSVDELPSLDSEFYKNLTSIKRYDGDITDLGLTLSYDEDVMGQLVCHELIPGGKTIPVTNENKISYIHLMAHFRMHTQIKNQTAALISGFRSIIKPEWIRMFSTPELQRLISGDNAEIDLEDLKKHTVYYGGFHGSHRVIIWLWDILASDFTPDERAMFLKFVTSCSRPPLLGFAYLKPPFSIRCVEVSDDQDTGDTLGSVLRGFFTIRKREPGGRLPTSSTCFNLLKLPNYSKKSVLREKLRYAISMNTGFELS
Sequence of UniProt Q5VZI3 (Q5VZI3 whole entry, looked up): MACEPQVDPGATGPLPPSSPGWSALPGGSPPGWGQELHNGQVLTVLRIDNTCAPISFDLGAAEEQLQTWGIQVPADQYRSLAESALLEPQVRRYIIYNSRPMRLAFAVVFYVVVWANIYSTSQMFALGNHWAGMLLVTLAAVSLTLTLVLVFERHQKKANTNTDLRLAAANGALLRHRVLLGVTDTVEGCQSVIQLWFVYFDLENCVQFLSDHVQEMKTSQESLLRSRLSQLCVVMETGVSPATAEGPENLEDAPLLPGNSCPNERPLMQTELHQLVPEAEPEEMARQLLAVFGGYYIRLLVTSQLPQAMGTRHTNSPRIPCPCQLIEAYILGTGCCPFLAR
Sequence of UniProt Q86TN4 (Q86TN4 whole entry, looked up): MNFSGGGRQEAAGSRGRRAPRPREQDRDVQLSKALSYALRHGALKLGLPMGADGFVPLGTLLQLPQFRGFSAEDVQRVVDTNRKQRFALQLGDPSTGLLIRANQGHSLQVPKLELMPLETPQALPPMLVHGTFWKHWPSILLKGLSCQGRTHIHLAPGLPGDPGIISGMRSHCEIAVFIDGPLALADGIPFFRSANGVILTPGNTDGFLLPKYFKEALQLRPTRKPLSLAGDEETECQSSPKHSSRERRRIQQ
Sequence of UniProt Q629K1 (Q629K1 whole entry, looked up): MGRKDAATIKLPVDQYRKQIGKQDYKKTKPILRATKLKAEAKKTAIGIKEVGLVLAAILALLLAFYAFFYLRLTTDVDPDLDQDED
Sequence of UniProt O75691 (O75691 whole entry, looked up): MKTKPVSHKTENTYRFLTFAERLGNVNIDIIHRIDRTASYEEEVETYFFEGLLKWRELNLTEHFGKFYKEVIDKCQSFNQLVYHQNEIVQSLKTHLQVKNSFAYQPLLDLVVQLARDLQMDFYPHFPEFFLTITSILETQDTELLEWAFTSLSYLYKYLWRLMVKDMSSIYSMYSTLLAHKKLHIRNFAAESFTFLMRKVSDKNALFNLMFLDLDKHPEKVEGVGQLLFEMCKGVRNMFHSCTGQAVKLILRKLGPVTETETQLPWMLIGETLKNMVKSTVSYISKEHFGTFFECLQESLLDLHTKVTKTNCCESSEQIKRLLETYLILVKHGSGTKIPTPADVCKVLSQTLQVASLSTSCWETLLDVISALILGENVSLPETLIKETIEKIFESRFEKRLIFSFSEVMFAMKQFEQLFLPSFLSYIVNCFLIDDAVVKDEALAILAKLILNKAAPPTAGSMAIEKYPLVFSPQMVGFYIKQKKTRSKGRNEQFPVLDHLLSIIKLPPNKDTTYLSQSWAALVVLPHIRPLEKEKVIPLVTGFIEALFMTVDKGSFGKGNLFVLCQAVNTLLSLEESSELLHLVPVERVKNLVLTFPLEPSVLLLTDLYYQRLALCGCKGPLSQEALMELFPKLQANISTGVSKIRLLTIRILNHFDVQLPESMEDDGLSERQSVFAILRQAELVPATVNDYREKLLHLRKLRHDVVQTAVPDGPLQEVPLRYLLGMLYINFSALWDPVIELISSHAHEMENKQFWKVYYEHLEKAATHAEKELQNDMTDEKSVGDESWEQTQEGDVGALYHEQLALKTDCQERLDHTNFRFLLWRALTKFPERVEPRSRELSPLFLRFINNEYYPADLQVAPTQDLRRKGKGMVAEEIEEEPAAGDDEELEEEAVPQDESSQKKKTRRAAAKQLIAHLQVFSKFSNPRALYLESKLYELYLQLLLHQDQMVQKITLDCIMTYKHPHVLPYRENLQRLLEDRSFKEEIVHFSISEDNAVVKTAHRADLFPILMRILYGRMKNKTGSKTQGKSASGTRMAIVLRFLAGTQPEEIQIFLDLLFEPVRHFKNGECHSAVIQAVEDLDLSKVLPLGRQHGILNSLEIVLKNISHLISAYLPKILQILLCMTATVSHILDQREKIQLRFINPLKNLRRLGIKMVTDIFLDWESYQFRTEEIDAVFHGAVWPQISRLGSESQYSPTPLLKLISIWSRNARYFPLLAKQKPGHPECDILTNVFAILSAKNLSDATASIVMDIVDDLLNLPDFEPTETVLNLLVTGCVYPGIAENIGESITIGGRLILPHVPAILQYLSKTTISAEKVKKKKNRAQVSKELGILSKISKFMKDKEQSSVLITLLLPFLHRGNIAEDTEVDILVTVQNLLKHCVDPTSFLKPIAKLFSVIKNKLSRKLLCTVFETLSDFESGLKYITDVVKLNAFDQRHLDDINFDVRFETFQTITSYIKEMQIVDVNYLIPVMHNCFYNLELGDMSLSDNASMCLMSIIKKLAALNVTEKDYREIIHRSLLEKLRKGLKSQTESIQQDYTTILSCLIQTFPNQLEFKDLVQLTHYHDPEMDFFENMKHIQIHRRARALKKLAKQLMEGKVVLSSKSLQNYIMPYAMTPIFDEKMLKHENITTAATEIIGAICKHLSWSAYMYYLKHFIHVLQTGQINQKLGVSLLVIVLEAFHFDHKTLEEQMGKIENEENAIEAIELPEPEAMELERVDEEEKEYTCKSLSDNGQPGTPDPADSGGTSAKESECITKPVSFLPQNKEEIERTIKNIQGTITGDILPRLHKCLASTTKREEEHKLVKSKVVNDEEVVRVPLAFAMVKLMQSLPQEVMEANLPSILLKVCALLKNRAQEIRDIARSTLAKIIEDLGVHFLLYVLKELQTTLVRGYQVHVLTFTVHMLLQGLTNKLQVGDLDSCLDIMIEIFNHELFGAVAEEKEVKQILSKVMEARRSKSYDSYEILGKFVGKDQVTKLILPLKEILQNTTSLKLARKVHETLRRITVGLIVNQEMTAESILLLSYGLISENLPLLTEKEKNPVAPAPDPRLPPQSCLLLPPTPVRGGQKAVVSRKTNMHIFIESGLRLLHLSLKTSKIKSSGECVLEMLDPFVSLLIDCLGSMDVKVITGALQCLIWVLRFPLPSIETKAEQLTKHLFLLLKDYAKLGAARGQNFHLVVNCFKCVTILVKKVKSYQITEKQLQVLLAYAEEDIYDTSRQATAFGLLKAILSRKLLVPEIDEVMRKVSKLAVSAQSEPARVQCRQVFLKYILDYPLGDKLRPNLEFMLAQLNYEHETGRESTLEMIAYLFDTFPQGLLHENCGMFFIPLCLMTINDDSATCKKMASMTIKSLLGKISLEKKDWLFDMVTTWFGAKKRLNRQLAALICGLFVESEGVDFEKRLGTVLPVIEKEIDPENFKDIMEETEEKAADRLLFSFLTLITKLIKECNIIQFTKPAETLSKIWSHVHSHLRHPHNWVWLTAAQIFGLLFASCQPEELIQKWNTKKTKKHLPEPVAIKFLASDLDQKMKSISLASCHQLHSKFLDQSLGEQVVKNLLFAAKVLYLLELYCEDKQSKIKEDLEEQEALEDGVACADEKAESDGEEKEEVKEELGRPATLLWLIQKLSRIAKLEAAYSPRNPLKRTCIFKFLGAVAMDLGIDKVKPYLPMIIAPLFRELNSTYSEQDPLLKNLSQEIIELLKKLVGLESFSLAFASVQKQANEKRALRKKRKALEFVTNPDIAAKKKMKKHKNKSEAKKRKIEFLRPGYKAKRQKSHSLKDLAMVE
Sequence of UniProt P57081 (P57081 whole entry, looked up): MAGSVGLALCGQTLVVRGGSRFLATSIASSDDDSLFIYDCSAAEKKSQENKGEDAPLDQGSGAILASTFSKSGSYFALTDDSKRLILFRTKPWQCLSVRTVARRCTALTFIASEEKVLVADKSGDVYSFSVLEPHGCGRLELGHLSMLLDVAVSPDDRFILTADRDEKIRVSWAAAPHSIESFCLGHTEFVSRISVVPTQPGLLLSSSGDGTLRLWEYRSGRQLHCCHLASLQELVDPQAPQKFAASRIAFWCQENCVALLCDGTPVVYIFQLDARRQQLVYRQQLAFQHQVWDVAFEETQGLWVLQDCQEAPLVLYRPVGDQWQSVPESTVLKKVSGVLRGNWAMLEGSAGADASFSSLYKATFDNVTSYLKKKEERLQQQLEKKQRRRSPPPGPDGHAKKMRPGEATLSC

Row | Target | log2 fold change (saracatinib) | log2 fold change (sotrastaurin) | log2 fold change (alvocidib) | log2 fold change (Tubastatin A) | log2 fold change [1] | log2 fold change [2] | log2 fold change (filanesib) | log2 fold change (zotarolimus) | log2 fold change (idasanutlin) | log2 fold change [3] | log2 fold change (gefitinib) | log2 fold change (lapatinib) | log2 fold change [4] | log2 fold change (rucaparib) | log2 fold change (encorafenib) | log2 fold change (alisertib) | log2 fold change [5] | log2 fold change (pictilisib) | log2 fold change (defactinib) | log2 fold change [6]
1 | UBE3B (UniProt Q7Z3V4) | -0.028 | 0.005 | 0.122 | 0.128 | -0.032 | 0.03 | 0.058 | 0.086 | 0.065 | 0.247 | -0.037 | 0.212 | – | – | – | – | – | – | – | –
2 | TSC2 (UniProt P49815) | – | -0.085 | -0.134 | 0.437 | – | 0.361 | 0.198 | -0.181 | 0.017 | -0.039 | – | 0.135 | -0.603 | -0.097 | 0.042 | 0.195 | 0.139 | 0.076 | – | –
3 | TMEM179B (UniProt Q7Z7N9) | – | 0.151 | 0.097 | 0.036 | – | -0.019 | -0.162 | -0.205 | 0.088 | -0.03 | 0.039 | 0.032 | 0.044 | 0.026 | -0.015 | -0.007 | 0.175 | 0.036 | – | –
4 | TRPT1 isoform 4 (UniProt Q86TN4) | – | -0.208 | – | – | – | -0.088 | -0.053 | – | -0.194 | – | – | – | -0.069 | 0.101 | 0.036 | -0.055 | -0.061 | – | – | –
5 | TMEM268 isoform 3 (UniProt Q5VZI3) | 0.033 | -0.103 | 0.069 | 0.131 | 0.046 | – | -0.064 | 0.104 | -0.135 | -0.25 | -0.079 | 0.09 | -0.017 | -0.021 | -0.19 | 0.014 | 0.001 | -0.088 | – | –
6 | XAB2 (UniProt Q9HCS7) | 0.052 | – | – | – | 0.073 | -0.174 | – | – | – | – | – | – | – | – | – | -0.12 | 0.105 | – | – | –
7 | TRIQK (UniProt Q629K1) | -0.014 | -0.112 | 0.011 | -0.094 | -0.045 | -0.002 | 0.1 | -0.08 | – | – | – | – | – | – | – | -0.142 | 0.106 | – | – | –
8 | TTC33 (UniProt Q6PID6) | -0.103 | 0.009 | 0.041 | – | -0.152 | 0.094 | 0.031 | -0.113 | -0.039 | 0.082 | – | -0.15 | 0.012 | -0.008 | -0.014 | 0.071 | 0.086 | -0.093 | 0.013 | 0.054
9 | U2AF1L5 (UniProt P0DN76) | -0.013 | – | – | 0.072 | -0.023 | -0.034 | – | – | -0.051 | – | -0.048 | – | 0.084 | 0.236 | 0.23 | -0.517 | -0.238 | – | -0.409 | 0.107
10 | WDR4 isoform 3 (UniProt P57081) | – | 0.098 | – | – | – | – | -0.007 | – | – | – | – | – | – | – | – | – | – | 0.359 | – | –
11 | WARS1 (UniProt G3V3P2) | – | 0.336 | – | – | – | – | 0.087 | – | – | – | – | – | – | – | – | – | – | – | – | –
12 | VWA3B isoform 6 (UniProt Q502W6) | 0.042 | – | 0.079 | -0.018 | -0.076 | -0.156 | – | -0.083 | -0.41 | -0.272 | 0.008 | 0.079 | 0.017 | -0.448 | 0.095 | -0.081 | -0.022 | 0.118 | 0.039 | -0.04
13 | TRIM4 (UniProt Q9C037) | – | 0.024 | -0.029 | 0.097 | – | -0.066 | 0.003 | 0.056 | -0.208 | 0.129 | -0.155 | -0.011 | 0.439 (active) | 0.031 | 0.04 | -0.088 | -0.137 | 0.202 | -0.029 | -0.108
14 | UTP20 (UniProt O75691) | – | – | – | -0.028 | – | – | – | – | – | -0.087 | – | 0.076 | -0.051 | – | – | – | – | – | – | –
15 | VDAC1 (UniProt C9JI87) | -0.027 | 0.034 | 0.201 | – | -0.189 | – | 0.001 | -0.217 | -0.018 | 0.161 | -0.014 | -0.182 | -0.135 | -0.247 | -0.087 | -0.119 | -0.014 | – | – | –
16 | TTC26 | – | – | – | -0.033 | – | – | – | – | – | – | – | – | – | – | – | – | – | – | 0.265 | 0.144

Source: the supplement of paper PMC10849652
